Measured values as given in PubChem BioAssay (NCI).
This is part of a sample that, as a whole, favours compounds with a hit. Of some 79,000 tested, about 15% had one in any assay. Unmarked numbers belong to inactive results. The source made the active and inactive calls. Cut-off read from the data, not from the text of the source: active = growth inhibition above about 70%; inactive = the rest.

Columns and labels:
[1] = NCI Yeast Anticancer Drug Screen. Data for the rad50 strain (AID 155);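 note: 0% = growth of vehicle-only cultures of the same strain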; details: S. cerevisiae rad50 strain growth inhibition; at 50.0 µM; active compounds read high
Outline: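 Compounds were tested on a yeast strain with an engineered DNA damage repair alteration; the reported value is growth inhibition normalised to vehicle treatment.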

[2] = NCI Yeast Anticancer Drug Screen. Data for the mec2-1 strain (AID 157); details: S. cerevisiae mec2-1 strain, at 50.0 µM, active compounds read high
Outline: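 Vehicle-treated cultures served as reference for growth inhibition of compound-exposed mec2-1 yeast.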

[3] = NCI Yeast Anticancer Drug Screen. Data for the sgs1 mgt1 strain (AID 161);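 note: 0% = growth of cultures given vehicle only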; details: S. cerevisiae sgs1 mgt1 strain, at 50.0 µM, active compounds read high
Outline: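 Mutant yeast exposed to compound; growth scored against vehicle-only wells.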

[4] = NCI Yeast Anticancer Drug Screen. Data for the cln2 rad14 strain (AID 165);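 note: 0% = growth equal to vehicle treated cultures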; details: S. cerevisiae cln2 rad14 strain, at 50.0 µM, active compounds read high
Outline: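 Each compound was tested on cln2 rad14 yeast. Inhibition of growth was calculated against vehicle-exposed controls.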

[5] = NCI Yeast Anticancer Drug Screen. Data for the bub3 strain (AID 167); details: S. cerevisiae bub3 mutant strain, at 50.0 µM, active compounds read high
Outline: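 Growth of a checkpoint-deficient yeast mutant is measured after compound exposure. Values represent inhibition relative to vehicle.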

[6] = NCI Yeast Anticancer Drug Screen. Data for the mlh1 rad18 strain (AID 175); details: S. cerevisiae mlh1 rad18 strain growth inhibition; at 50.0 µM; active compounds read high
Outline: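 Vehicle-treated cultures served as the reference for growth inhibition in a yeast strain carrying DNA damage repair alterations exposed to each compound.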

Row | SMILES | growth inhibition [1] | growth inhibition [2] | growth inhibition [3] | growth inhibition [4] | growth inhibition [5] | growth inhibition [6]
1 | COn1c2ccccc2c2c1cc1ccccc1[n+]2[O-] | -7.15% | -5.95% | -8.9% | -52.5% | -9.65% | -13.4%
2 | O=C(Nc1ccc(N=C=S)cc1Cl)c1ccc2ccccc2c1O | 15.6% | 14.3% | 6.75% | 12.6% | 4.05% | 8.25%
3 | N#CCC(=O)NCCc1c[nH]c2ccccc12 | -18.1% | 0.2% | -14.7% | -32.8% | -6.1% | -27.8%
4 | CCOC(=O)CSc1ccnc(=O)[nH]1 | -9.25% | -8.9% | -5.35% | 0.1% | -16% | -31.8%
5 | COc1cc(OC)cc(N(C)Cc2cnc3nc(N)nc(N)c3c2C)c1 | 0.75% | 11.7% | 15.6% | 11.3% | 12.3% | -3.45%
6 | COC(=O)C(CC(=O)[C@H]1CC[C@H]2[C@@H]3CC[C@H]4C[C@@H](OC(C)=O)CC[C@]4(C)[C@H]3CC[C@]12C)OC(C)=O (stereo partly specified) | 51.5% | 40.9% | 57.5% | 53% | -2.7% | 44.2%
7 | CC(CC(=O)O)C1(C)C2CCCCC2C2CCCCC21 (stereo unspecified) | -6.2% | -9.6% | 5.75% | -13.3% | -4.15% | -2.8%
8 | O=c1[nH]c(-c2ccccc2)nc2cc([N+](=O)[O-])c(/C(Cl)=C/c3ccccc3)cc12 | 28.8% | 14.4% | 13.8% | 12.1% | -1% | 33.8%
9 | CC1OC(C)(c2ccccc2)OC1C (stereo unspecified) | 18.1% | 13.8% | 27.1% | -26.5% | 32.7% | 41.7%
10 | COc1ccc(/C=N/N2CCN(/N=C/c3ccc(OC)c(O)c3)CC2)cc1O | 22.1% | 4.5% | 15.1% | 28.6% | 1.05% | 9.85%
11 | O=C(c1ccc(Cl)cc1)C(Br)C(C[N+](=O)[O-])c1ccccc1 (stereo unspecified) | 99.3% (active) | 99% (active) | 99.5% (active) | 97.2% (active) | 99.1% (active) | 99.2% (active)
12 | O=C(Cc1cc[n+]([O-])cc1)C(=O)Nc1cc(Cl)c(Cl)cc1Cl | -27.4% | -11.9% | -21.5% | -17.1% | -17.8% | -20.1%
13 | COc1ccc(C2C(C)C(=O)C(C)C(c3ccc(OC)cc3)N2N=O)cc1 (stereo unspecified) | 3.15% | 6.4% | 15.6% | -1.2% | 26.6% | 32.8%
14 | CCCC(=O)Oc1cccc(C)c1 | 15.7% | 4.75% | 0.1% | 14.6% | 0.1% | -17.8%
15 | CC(OC1CC(=O)CC2C(=O)C=CC(=O)C12)c1ccccc1 (stereo unspecified) | 25.1% | 21.8% | 26.3% | 20.6% | 28.4% | 26.3%
16 | Cc1nc(N)nc2ccccc12 | 3.15% | -25.3% | -16% | -5.8% | -7.9% | -16.1%
17 | Cc1cc(N=Nc2cc(Br)cc(Br)c2)cc(C)c1N | 10.8% | 1.3% | 18.1% | -12.2% | 3.55% | 7.65%
18 | CC(=O)Nc1c(CCCCc2ccccc2)[nH]c(=O)[nH]c1=O | 1.8% | 22.5% | 25.8% | 1.4% | 17% | -0.95%
19 | O=C(c1ccc(F)cc1)c1c[nH]c(=O)[nH]c1=O | -0.45% | -18.1% | -7.85% | -6.85% | 2.6% | -33.2%
20 | O=c1c2ccccc2nc(-c2ccccc2Cl)n1NCC1(O)OCC(O)C(O)C1O (stereo unspecified) | 12% | 5.2% | 16.6% | -13.2% | -1.2% | 3.25%
21 | CCOc1c(C)cc(C(C)c2cc3c(cc2OC)OCO3)cc1C (stereo unspecified) | 19.2% | 26% | 23.5% | 17.4% | 51.4% | 25.1%

Row | SMILES | growth inhibition [1] | growth inhibition [2] | growth inhibition [3] | growth inhibition [4] | growth inhibition [5] | growth inhibition [6]
22 | CSC1=NC=C(C#N)C2=NC(c3ccccc3)NN12 (stereo unspecified) | -0.3% | -5.55% | -6.6% | -14.2% | 2.8% | 7%
23 | CCNS(=O)(=O)c1ccccc1 | -8.55% | -29.2% | -2.7% | 5.9% | -1.95% | 14.7%
24 | N#Cc1ccccc1NC(=O)Nc1ccc(Cl)cc1Cl | 16.4% | -7.35% | 27% | -0.25% | 4.35% | 10.6%
25 | CC(=NNC(=S)Nc1ccccc1)c1cccc(C(C)=NNC(=S)Nc2ccccc2)n1 | -7.4% | -7.55% | -0.8% | 2.65% | -2.3% | 6.4%
26 | CC(C)(C#N)CCCCC(C)(C)C#N | 3.1% | 0.7% | 1.2% | 11.8% | 12.4% | 3.8%
27 | COc1cc(/C=C/Cc2cc3c(cc2O)OCO3)cc(OC)c1OC | 0.7% | -15.6% | 0.55% | -21.6% | -1.9% | 0.75%
28 | O=C1c2ccccc2C(=O)N1CNc1ccccc1S | 13.2% | 5.1% | 19.6% | 28.4% | 22.1% | -8%
29 | COc1cccc(NC(N)=O)c1 | -15.5% | -14.2% | -9.3% | -9.5% | -10.1% | -19.4%
30 | CCC(c1ccc2oc(C)cc2c1)C(CC)c1ccc2oc(C)cc2c1 (stereo unspecified) | -15.4% | -4.9% | -3.45% | 13.2% | 45% | -23.2%
31 | CCOC(=O)C(CCCCC(CN(CC)CC)(C(=O)OCC)c1ccccc1)(CN(CC)CC)c1ccccc1 (stereo unspecified) | 29.4% | -10.2% | 11.7% | 0.65% | 2% | 12.3%
32 | COc1cc(-c2cc(=O)c3c(OC)c(OC)c(OC)cc3o2)c(OC)c(OC)c1OC | 38% | 10.6% | 3.05% | -12.9% | -6.15% | -36.8%
33 | Nc1ccc(Sc2nnc(N)s2)cc1 | -26% | -16.6% | -53.1% | 6.8% | -31.4% | -47.5%
34 | C#CC(C)(C)OC(=O)Nc1ccc(Cl)cc1 | 27.4% | 16.2% | -0.35% | -44.2% | 7.9% | 13.1%
35 | CCOC(=O)c1cnc(=S)[nH]c1N | 40.5% | -8.35% | -19.2% | 7.9% | -3.15% | -43.5%
36 | COc1ccc2cc(OC)ccc2c1 | 4.95% | -14.6% | -1.15% | 22% | 1.5% | 14%
37 | COc1cc([N+](=O)[O-])c(C=O)c(C(=O)O)c1OC | 6.5% | -1.85% | -10.3% | 13.7% | 1.75% | 4.9%
38 | C/C(CC(=O)Nc1ccc(NC(=O)/C(C)=N/NS(=O)(=O)c2ccc(C)cc2)cc1)=N\NS(=O)(=O)c1ccc(C)cc1 | 16.2% | 2.95% | -12.8% | -6.35% | -0.9% | 27.1%
39 | COc1ccc(OCOCOc2ccc(OC)cc2)cc1 | -8.05% | 9.5% | 12.2% | -285% | 42.9% | -27.8%
40 | COC(=O)c1cc2c3c(ccc2[nH]1)N(C(=O)c1cc2c4c(ccc2[nH]1)N(C(=O)c1cc2c5c(ccc2[nH]1)N(C(N)=O)CC5)CC4)CC3 | 18.8% | 5.05% | -2.05% | 15.7% | 29.8% | 11.9%
41 | COc1ccc(/C=C(/NC(=O)c2ccccc2)C(=O)O)c(OC)c1C | 2.4% | 0.45% | 1.3% | -66% | -17.2% | -7.65%
